# Source: ChEMBL document CHEMBL4513141, “CO-ADD screening of NIH (USA) - Clinical Collection” (2021)
# Entries with a potency or affinity are not part of this list.
# Tests used:
# Klebsiella pneumoniae = details: Concentration 20 uM; ASSAY_TEST Inhibition of Bacterial Growth; detection method Absorption (OD600); MEDIA CAMHB; plate type 384well; NBS; CORNING #3640; time 18 hr
# Candida albicans = details: 20 µM
# Cryptococcus neoformans = details: Concentration 20 uM; ASSAY_TEST Inhibition of Fungal Growth; detection method Resazurin; Absorption (OD600-OD570); plate type 384well; NBS; CORNING #3640
SMILES,Inhibition (Klebsiella pneumoniae) [%],Inhibition (Candida albicans) [%],Inhibition (Cryptococcus neoformans) [%]
Cl.NC1CCN(c2cccc(Cl)n2)CC1,7.75,2.49,0.18
CC(C)(C)NC(=O)[C@@H]1C[C@@H]2CCCC[C@@H]2CN1C[C@@H](O)[C@H](Cc1ccccc1)NC(=O)[C@H](CC(N)=O)NC(=O)c1ccc2ccccc2n1.CS(=O)(=O)O [SAQUINAVIR MESYLATE],4.6,4.21,-6.99
CC(C)NCC(O)c1cc(O)cc(O)c1 (stereo not drawn) [METAPROTERENOL],7.02,1.29,0.32
CC12CC3CC(C)(C1)CC(N)(C3)C2.Cl [MEMANTINE HYDROCHLORIDE],12.73,4.09,-0.08
Nc1ccc(O)c(C(=O)O)c1 [MESALAMINE],,1.32,3.98
CC1(C)C[C@@H]1C(=O)N/C(=C\CCCCSC[C@H](N)C(=O)O)C(=O)[O-].[Na+] [CILASTATIN SODIUM],-2.84,5.18,-1.08
CCN1CCC[C@H]1CNC(=O)c1cc(S(N)(=O)=O)ccc1OC [LEVOSULPIRIDE],18.7,2.16,2.98
CCC(=O)O[C@]1(C(=O)SCF)[C@H](C)C[C@H]2[C@@H]3C[C@H](F)C4=CC(=O)C=C[C@]4(C)[C@@]3(F)[C@@H](O)C[C@@]21C [FLUTICASONE PROPIONATE],6.12,10.1,-1.8
Cc1nc2ccccn2c(=O)c1CCN1CCC(C(=O)c2ccc(F)cc2)CC1 [PIRENPERONE],8.87,3.8,-7.79
O=C1N[C@H](C(=O)O)CS1 [PROCYSTEINE],8.75,3.85,-5.5
COc1ccccc1OCC(O)COC(N)=O (stereo not drawn) [METHOCARBAMOL],10.57,3.99,-8.85
CCC(=O)OCC(=O)[C@@]1(OC(=O)CC)[C@@H](C)C[C@H]2[C@@H]3CCC4=CC(=O)C=C[C@]4(C)[C@@]3(Cl)[C@@H](O)C[C@@]21C [BECLOMETHASONE DIPROPIONATE],7.24,3.12,1.67
COc1ccc(C(=O)NCc2ccc(OCCN(C)C)cc2)cc1OC.Cl,9.02,4.71,-2.57
O=C1c2c(O)cc(O)cc2O[C@H](c2ccc(O)c(O)c2)[C@@H]1O,9.75,3.45,-8.67
Cc1ccc(-c2cc(C(F)(F)F)nn2-c2ccc(S(N)(=O)=O)cc2)cc1 [CELECOXIB],10.55,2.46,0.77
CN1C(=O)CC[C@H]1c1cccnc1 [COTININE],5.32,4.46,-1.87
CN(C)C(=O)Oc1ccc[n+](C)c1.[Br-] [PYRIDOSTIGMINE BROMIDE],3.02,1.97,-8.97
Nc1nc(=O)c2nc(CNc3ccc(C(=O)N[C@@H](CCC(=O)O)C(=O)O)cc3)cnc2[nH]1 [FOLIC ACID],12.05,1.12,-7.28
O=C([O-])Cc1ccccc1Nc1c(Cl)cccc1Cl.[Na+] [DICLOFENAC SODIUM],,5.99,1.05

SMILES,Inhibition (Klebsiella pneumoniae) [%],Inhibition (Candida albicans) [%],Inhibition (Cryptococcus neoformans) [%]
NC(Cc1cc(I)c(Oc2ccc(O)c(I)c2)c(I)c1)C(=O)O (stereo not drawn) [RATHYRONINE],9.96,2.19,-1.85
COC(=O)C1=C(C)NC(C)=C(C(=O)O[C@@H]2CCCN(Cc3ccccc3)C2)[C@@H]1c1cccc([N+](=O)[O-])c1.Cl,-2.17,3.91,-18.39
CCCN(CCC)S(=O)(=O)c1ccc(C(=O)O)cc1 [PROBENECID],16.52,,-7.72
CC(Oc1c(Cl)cccc1Cl)C1=NCCN1.Cl (stereo not drawn) [LOFEXIDINE HYDROCHLORIDE],6.35,2.12,-0.75
COCCOC(=O)C1=C(C)NC(C)=C(C(=O)OC(C)C)C1c1cccc([N+](=O)[O-])c1 (stereo not drawn) [NIMODIPINE],1.9,5.34,-7.18
CC(C)[N+](C)(CCOC(=O)C1c2ccccc2Oc2ccccc21)C(C)C.[Br-] [PROPANTHELINE BROMIDE],18.08,2.52,-1.43
CC=CC(=O)N(CC)c1ccccc1C,0.87,0.3,-7.28
CCOc1cc(CC(=O)N[C@@H](CC(C)C)c2ccccc2N2CCCCC2)ccc1C(=O)O [REPAGLINIDE],3.14,4.01,-6.91
Cc1cccc(CCN2CCC(C(=O)c3ccc(NS(C)(=O)=O)cc3)CC2)n1.Cl.Cl,0.58,2.81,-8.23
Cc1ncc([N+](=O)[O-])n1CC(O)CCl (stereo not drawn) [ORNIDAZOLE],14.36,2.15,-1.25
Nc1ccn([C@@H]2CS[C@H](CO)O2)c(=O)n1 [LAMIVUDINE],20.65,2.4,-7.82
"CCN(CC)C(=O)[C@]1(c2ccccc2)C[C@@H]1CN.Cl [1R,2S-MILNACIPRAN HYDROCHLORIDE]",12.52,0.44,-10.1
CCOC(=O)O[C@]1(C(=O)OCCl)CC[C@H]2[C@@H]3CCC4=CC(=O)C=C[C@]4(C)[C@H]3[C@@H](O)C[C@@]21C [LOTEPREDNOL ETABONATE],0.28,4.45,0.62
CCCC1O[C@@H]2C[C@H]3[C@@H]4CCC5=CC(=O)C=C[C@]5(C)[C@H]4[C@@H](O)C[C@]3(C)[C@]2(C(=O)CO)O1 (stereo partly drawn) [BUDESONIDE],10.57,2.59,-1.35
CCN1CCC[C@H]1CNC(=O)c1c(O)c(Cl)cc(Cl)c1OC [RACLOPRIDE],6.89,2.44,1.03
CNCC[C@H](Oc1cccc2ccccc12)c1cccs1.Cl [DULOXETINE HYDROCHLORIDE],5.49,3.07,-2.99
CC(C)(C)NC(=O)[C@@H]1CN(Cc2cccnc2)CCN1C[C@@H](O)C[C@@H](Cc1ccccc1)C(=O)N[C@H]1c2ccccc2C[C@H]1O.O=S(=O)(O)O [INDINAVIR SULFATE],0.54,2.58,-4.45
Cc1ccc(O)c([C@H](CCN(C(C)C)C(C)C)c2ccccc2)c1.O=C(O)C(O)C(O)C(=O)O [TOLTERODINE TARTRATE],6.3,4.41,-7.64
